Drawing on paper PMC5101189, this text covers cross-linked residues for 6 substances.

Holding throughout (assay): cross-linking mass spectrometry
Common to all, as to details: BS3, purified complex

Assay [1] has as its target NSL1 (UniProt Q96IY1).
Assay [2] addresses DSN1 (UniProt Q9H410).
The target of assay [3] is SPC24 (UniProt Q8NBT2).
Assay [4] concerns the target ZWINT (UniProt O95229).
Assay [5] deals with SPC25 (UniProt Q9HBM1).
The target of assay [6] is MIS12 (UniProt Q9H081).
The target in assay [7] is PMF1 (UniProt Q6P1K2).
PMF1, sequence (Q6P1K2 whole entry): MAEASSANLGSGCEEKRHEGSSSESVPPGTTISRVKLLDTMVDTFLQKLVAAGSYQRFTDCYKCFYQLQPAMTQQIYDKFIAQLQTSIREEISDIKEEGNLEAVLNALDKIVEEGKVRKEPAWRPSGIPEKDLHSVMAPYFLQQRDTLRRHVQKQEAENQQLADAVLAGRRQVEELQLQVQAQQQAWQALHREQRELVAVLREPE

NDC80, O14777, sequence (O14777 whole entry): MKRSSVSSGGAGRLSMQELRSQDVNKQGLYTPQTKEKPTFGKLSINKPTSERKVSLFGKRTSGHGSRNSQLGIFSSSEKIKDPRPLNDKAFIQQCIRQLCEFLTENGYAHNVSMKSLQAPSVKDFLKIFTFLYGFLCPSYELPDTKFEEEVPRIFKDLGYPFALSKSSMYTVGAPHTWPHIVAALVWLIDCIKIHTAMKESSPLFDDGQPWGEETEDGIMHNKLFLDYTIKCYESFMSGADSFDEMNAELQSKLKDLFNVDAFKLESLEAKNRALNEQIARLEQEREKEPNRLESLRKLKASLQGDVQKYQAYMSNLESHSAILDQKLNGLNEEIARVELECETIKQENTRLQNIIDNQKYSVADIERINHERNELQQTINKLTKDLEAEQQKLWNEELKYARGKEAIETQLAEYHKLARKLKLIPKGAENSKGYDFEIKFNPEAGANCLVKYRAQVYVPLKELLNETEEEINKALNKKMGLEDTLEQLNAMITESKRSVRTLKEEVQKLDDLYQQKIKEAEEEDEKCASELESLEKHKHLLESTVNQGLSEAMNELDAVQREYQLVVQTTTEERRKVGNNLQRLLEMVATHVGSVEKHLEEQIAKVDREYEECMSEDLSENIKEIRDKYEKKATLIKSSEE
SPC24, sequence (Q8NBT2 whole entry): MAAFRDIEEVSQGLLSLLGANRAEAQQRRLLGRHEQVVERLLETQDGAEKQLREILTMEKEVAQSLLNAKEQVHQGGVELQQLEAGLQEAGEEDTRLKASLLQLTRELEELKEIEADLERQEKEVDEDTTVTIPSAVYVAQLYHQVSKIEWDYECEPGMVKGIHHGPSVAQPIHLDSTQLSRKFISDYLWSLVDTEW
NSL1, sequence (Q96IY1 whole entry): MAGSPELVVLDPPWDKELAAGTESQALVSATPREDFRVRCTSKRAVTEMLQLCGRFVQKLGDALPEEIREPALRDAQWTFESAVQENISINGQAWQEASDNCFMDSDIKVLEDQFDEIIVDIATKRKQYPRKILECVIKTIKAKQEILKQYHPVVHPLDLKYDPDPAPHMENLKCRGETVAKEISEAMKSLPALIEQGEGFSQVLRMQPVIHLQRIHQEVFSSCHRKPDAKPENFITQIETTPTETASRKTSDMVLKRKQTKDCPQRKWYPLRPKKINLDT
CENPC, Q03188, sequence (Q03188 whole entry): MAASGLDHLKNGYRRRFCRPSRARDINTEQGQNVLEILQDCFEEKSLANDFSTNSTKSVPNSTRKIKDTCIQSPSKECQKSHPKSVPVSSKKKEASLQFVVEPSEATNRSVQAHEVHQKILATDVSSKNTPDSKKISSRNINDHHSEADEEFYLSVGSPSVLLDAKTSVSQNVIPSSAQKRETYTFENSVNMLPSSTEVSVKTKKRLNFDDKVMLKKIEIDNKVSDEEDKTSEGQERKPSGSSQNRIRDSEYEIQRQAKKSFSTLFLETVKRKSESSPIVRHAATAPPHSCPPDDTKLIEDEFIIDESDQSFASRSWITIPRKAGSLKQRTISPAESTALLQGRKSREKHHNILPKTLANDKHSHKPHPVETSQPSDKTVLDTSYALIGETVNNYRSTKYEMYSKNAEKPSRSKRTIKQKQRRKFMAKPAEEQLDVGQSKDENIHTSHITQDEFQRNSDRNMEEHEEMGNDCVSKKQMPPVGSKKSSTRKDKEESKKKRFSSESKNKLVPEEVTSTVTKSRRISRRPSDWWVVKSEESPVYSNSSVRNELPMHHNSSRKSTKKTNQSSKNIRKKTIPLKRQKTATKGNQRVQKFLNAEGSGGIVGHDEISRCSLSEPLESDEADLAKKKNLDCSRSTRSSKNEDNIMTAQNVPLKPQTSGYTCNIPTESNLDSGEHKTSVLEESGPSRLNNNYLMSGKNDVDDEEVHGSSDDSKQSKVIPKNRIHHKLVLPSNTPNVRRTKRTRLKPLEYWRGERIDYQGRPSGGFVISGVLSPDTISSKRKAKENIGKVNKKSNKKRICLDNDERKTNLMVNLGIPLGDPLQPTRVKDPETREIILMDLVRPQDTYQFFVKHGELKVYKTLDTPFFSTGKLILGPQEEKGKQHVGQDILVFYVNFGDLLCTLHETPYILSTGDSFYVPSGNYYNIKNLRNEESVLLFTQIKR
PMF1, Q6P1K2, sequence (Q6P1K2 whole entry): as the sequence (Q6P1K2 whole entry) above
ZWINT, sequence (O95229 whole entry): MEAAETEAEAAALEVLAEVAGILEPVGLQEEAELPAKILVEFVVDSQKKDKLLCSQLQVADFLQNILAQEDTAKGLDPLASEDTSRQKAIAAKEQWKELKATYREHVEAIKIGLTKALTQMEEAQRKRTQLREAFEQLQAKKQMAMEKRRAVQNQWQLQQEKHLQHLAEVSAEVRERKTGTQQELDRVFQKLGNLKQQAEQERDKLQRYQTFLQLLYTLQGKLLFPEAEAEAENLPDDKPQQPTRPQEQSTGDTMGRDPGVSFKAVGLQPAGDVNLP
ZWINT, O95229, sequence (O95229 whole entry): as above
SPC25, sequence (Q9HBM1 whole entry): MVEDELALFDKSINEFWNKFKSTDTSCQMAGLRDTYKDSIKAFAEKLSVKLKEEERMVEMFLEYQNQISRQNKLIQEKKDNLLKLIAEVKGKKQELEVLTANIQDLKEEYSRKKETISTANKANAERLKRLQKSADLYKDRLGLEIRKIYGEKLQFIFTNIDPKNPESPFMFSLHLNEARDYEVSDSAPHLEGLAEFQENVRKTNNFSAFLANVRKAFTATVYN
NSL1, Q96IY1, sequence (Q96IY1 whole entry): as the sequence (Q96IY1 whole entry) above
MIS12, sequence (Q9H081 whole entry): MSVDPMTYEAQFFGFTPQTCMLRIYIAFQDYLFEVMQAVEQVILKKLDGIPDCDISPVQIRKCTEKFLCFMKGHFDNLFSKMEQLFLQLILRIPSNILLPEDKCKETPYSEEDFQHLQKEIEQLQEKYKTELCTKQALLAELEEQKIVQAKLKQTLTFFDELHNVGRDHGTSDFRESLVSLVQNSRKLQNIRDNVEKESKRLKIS
DSN1, sequence (Q9H410 whole entry): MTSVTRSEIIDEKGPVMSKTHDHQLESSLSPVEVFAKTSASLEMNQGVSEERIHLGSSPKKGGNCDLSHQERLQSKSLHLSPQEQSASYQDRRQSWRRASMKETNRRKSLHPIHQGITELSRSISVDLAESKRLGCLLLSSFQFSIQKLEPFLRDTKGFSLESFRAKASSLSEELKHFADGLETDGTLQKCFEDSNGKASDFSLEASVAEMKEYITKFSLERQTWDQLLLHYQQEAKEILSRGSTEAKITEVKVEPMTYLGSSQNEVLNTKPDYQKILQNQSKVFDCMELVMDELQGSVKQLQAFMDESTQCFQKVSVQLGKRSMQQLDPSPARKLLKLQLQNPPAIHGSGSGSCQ

For ZWINT, O95229, in assay [1], the cross-linked residues entry is listed as “K196 - K262”.
NDC80, O14777: the cross-linked residues entry in assay [2] is reported as “K300 - K315”; in assay [3], “K624 - K50”; in assay [4], “K271 - K141”.
Consider KNL1, Q8NG31, for which the cross-linked residues result in assay [1] is listed as “K2247 - K268”.
On to NSL1, Q96IY1, for which the cross-linked residues result in assay [5] is listed as “K275 - K203”.
Turning to PMF1, Q6P1K2, in assay [3], the cross-linked residues entry is on record as “K79 - K98”.
As to CENPC, Q03188, the cross-linked residues entry is listed as “K45 - K81” in assay [6] and “K45 - K48” in assay [7].
